High-throughput results as filed in PubChem BioAssay.
Sampled rows, rich in hits. Any-hit rate of the full collection: about 17%.
HepG2 viability – qHTS for Inhibitors of TGF-b: Cytotox Counterscreen | Potency, µM (top dose mostly 46.1 µM), without a hit: at the top dose activity change, negative = cytotoxicity, hits mostly cytotoxic | 0.76% of 410,000 active | HepG2 CAGA-GFP viability, ATP luminescence, 18 h | AID 588856, 2011
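HepG2 CAGA-GFP cells (1000/well, DMEM with 1% FBS) received compound, then TGF-beta at 500 pg/mL final, and were incubated 18 hours at 37 degrees C. Viability was read by CellTiter-Glo luminescence. Media-only wells were set as complete cell-killing and DMSO as no toxicity.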
ATXN2 expr inh – Primary qHTS for Inhibitors of ATXN expression | HEK-293 ATXN2-luciferase reporter, luminescence, 24 h | Potency, µM (series often up to 57 µM), for inactives: at the top dose activity change, negative = inhibition, most hits filed as inhibitors | 0.72% of 360,000 active | AID 1745845, 2022; also: % is scaled to controls: 0 for no effect and ±100 for the full control effect; nearly all actives have a fitted effect of over 55% in size
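qHTS (up to 57 uM final) was run with 24 h compound exposure of reporter cells at 37 °C. Each well was multiplexed: SteadyGlo luminescence measured ATXN2-luciferase expression after a fluorogenic Gly-Phe-AFC viability readout (25 uM final).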
DT40 TDP1 no CPT – qHTS for Inhibitors of human tyrosyl-DNA phosphodiesterase 1 (TDP1): qHTS in cells in absence of CPT; AID 686978, 2013; DT40 Tdp1-/- hTDP1 cells, no CPT, ATP luminescence, 48 h; Potency, µM (top dose mostly 46.2 µM), for inactives: top-dose activity change, negative = growth inhibition, usual class: inhibitors; 15% of 420,000 active; also: % is scaled to controls: 0 for no effect and ±100 for the full control effect; nearly all actives have a fitted effect of over 55% in size
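Chicken DT40 Tdp1-/- cells complemented with human TDP1, screened without camptothecin (DMSO vehicle only), 400 cells/well. Compounds pin-transferred, cells incubated at 37 °C for at least 48 hr. Growth read as ATP-dependent luminescence (CellTiter-Glo, 30 min at RT).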
TGFb SMAD3 inh – qHTS for Inhibitors of TGF-b. HepG2 CAGA-GFP TGF-b/SMAD3 reporter, GFP fluorescence, 18 h; TGF-beta stimulated, 500 pg/mL final. Potency, µM (highest dose often 46.1 µM), inactives show top-dose activity, negative = inhibition, hits mostly inhibitors. 1.2% of 410,000 active. AID 588855, 2011; also: % is scaled to controls: 0 for no effect and ±100 for the full control effect; nearly all actives have a fitted effect of over 65% in size
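Read-out: total well GFP (ex488/em500-530) summed from mean per-cell fluorescence. Cells: HEPG2 CAGA-GFP, 1% FBS DMEM, 18 h at 37 degrees C with 500 pg/mL final TGF-beta. Unstimulated wells served as the full-inhibition control; stimulated DMSO wells = 0%.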
S2 tox – Viability Counterscreen for Primary qHTS for Inhibitors of ATXN expression; 0.49% of 400,000 active; S2 cells (HEK-293 line with an ATXN2-luciferase reporter) viability, CellTiter-Fluor protease fluorescence, 24 h; AID 651635, 2014; Potency, µM (doses to about 56.7 µM), usual class: cytotoxic; also: nearly all actives have a fitted effect of over 40% in size
DT40 TDP1 CPT – qHTS for Inhibitors of human tyrosyl-DNA phosphodiesterase 1 (TDP1): qHTS in cells in presence of CPT | 12% of 420,000 active | chicken DT40 Tdp1-/-;hTDP1 cells + 20 nM CPT, ATP luminescence, 48 h | Potency, µM (top dose mostly 46.2 µM), for inactives: at the highest dose activity change, negative = growth inhibition, usual class: inhibitors; also: % is scaled to controls: 0 for no effect and ±100 for the full control effect; nearly all actives have a fitted effect of over 55% in size
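Cell growth measured by CellTiter-Glo luminescence after a minimum 48 h, 37 C compound exposure with 20 nM CPT in Tdp1-knockout DT40 cells stably expressing hTDP1, seeded 400/well; qHTS titration format.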
An asterisk follows results filed as active; i = inactive; ? = inconclusive; / = no result given; [ ] = another dose, or the depositor's remark. Calls follow the shape of the dose curve; as a rule, active = well fitted curve in the direction sought with a large enough effect; inconclusive = small, poorly fitted or top-dose-only effect, or another doubt; inactive = no such curve, though single readings can be large; an effect the other way counts as inactive or inconclusive. Potency is read from the fitted curve at half-maximal effect.

SMILES	HepG2 viability	ATXN2 expr inh	DT40 TDP1 no CPT	TGFb SMAD3 inh	S2 tox	DT40 TDP1 CPT
Cc1ccc(-c2onc(C)c2C)cc1S(=O)(=O)NCc1ccco1	-15%	/	?	0%	/	23µM*
CCc1nc(SCC(=O)Nc2ccc(F)cc2F)c2c(=O)n(C)c(=O)n(C)c2n1	3%	-12%	?	-13%	i	?
CCCCn1c(N)c(N(CC(C)C)C(=O)CN(C)S(=O)(=O)c2ccc(NC(C)=O)cc2)c(=O)[nH]c1=O	-13%	1%	0%	0%	i	10%
CCOC(=O)c1c(C)oc2nc(C)nc(Nc3cccc(OC)c3)c12	7%	13%	-25%	-2%	i	-27%
CCOC(=O)c1ccc(N2C(=O)c3n[nH]c(-c4ccco4)c3C2c2ccc(OC)cc2OC)cc1 (centres undefined)	-46%	?	18µM*	16µM*	?	23µM*
Cc1ccc2nc(-c3c[nH]c4ccccc34)c(Nc3ccccc3C)n2c1	-34%	23%	3.3µM*	2%	i	16µM*
CCn1cc([N+](=O)[O-])c(C(=O)N2N=C(c3ccc(O)c(OC)c3)CC2c2ccccc2O)n1 (centres undefined)	-7%	-12%	?	?	i	?
O=C(COc1ccc(Br)cc1)Nc1nc(-c2cccnc2)cs1	1%	-6%	-29%	6%	i	?
O=C(CSc1nnc2c(n1)[nH]c1ccccc12)Nc1ccc(S(=O)(=O)Nc2ncccn2)cc1	9%	/	-1%	-2%	i	-22%
CN1C(=O)C(C)(C)c2cc(S(=O)(=O)N3CCC(C(=O)NCc4ccc(F)cc4)CC3)ccc21	-1%	4%	?	3%	i	7.3µM*
C[C@]12c3[nH]c4ccc(Cl)cc4c3CCN1C(=O)[C@@H](CC(=O)NCc1cccc(C(F)(F)F)c1)C[C@@H]2C(=O)N1CCCCC1	-94%	?	21µM*	?	/	?
Cc1ccc(Cl)cc1NC(=S)NCc1cccn1C	1%	-8%	18µM*	-32%	i	?
Cc1nc(-c2ccc(S(=O)(=O)Oc3ccc(Cl)cc3Cl)s2)cs1	-17%	-30%	18µM*	-19%	/	13µM*
O=C(Nc1cccc(F)c1)c1cc(S(=O)(=O)NCCC2=CCCCC2)ccc1F	14µM*	-36%	?	?	?	?
CCn1c(SCC(=O)NNC(=O)c2ccc(C)cc2)nnc1-c1ccncc1	10%	10%	21µM*	-2%	i	-26%
O=C(c1ccccc1)c1ccc2nc(Nc3ccccc3)c3nncn3c2c1	3%	-12%	?	6%	i	?
C=CC[C@@H](Cc1ccc(F)cc1)C(=O)OC[C@@H]1CCCN1C(=O)[C@@H](CC=C)CC(=O)N(CCO)Cc1ccccc1	-20%	-31%	15µM*	?	?	?
CCC(Cc1ccccc1)NCc1c(C(=O)O)c(C)n(Cc2ccccc2)c1C (centres undefined)	-7%	-6%[11.3 µM]	-1%	-3%	?	-6%
O=C(Nc1ccc(S(=O)(=O)Nc2ccc(Cl)cc2)cc1)C1CCCO1 (centres undefined)	-6%	-18%	13µM*	-3%	i	16µM*
CC(=O)c1ccc(-c2ccc(C(=O)N(C)Cc3nc4ccccc4c(=O)[nH]3)o2)cc1	-19%	/	23µM*	-26%	/	?
CCOc1ccc(Nc2ccc(N3C(=O)CCC3=O)cc2[N+](=O)[O-])cc1	-11%	5%	-23%	-3%	i	0%
O=C(CC12CC3CC(CC(C3)C1)C2)Nc1cccc2nc(NCCNCCO)ccc12	/	-4%	/	/	/	/
Cc1c(Cl)cccc1NC(=O)c1ncn(-c2ccccc2)n1	-7%	34%	-5%	-3%	i	-17%
Cc1ccc(CN2C(=O)c3oc4ccc(C)cc4c(=O)c3C2c2ccc(O)cc2)cc1 (centres undefined)	10%	-4%	?	21%	i	16µM*
CC(=O)N1CCC[C@@]2(CCN(C(c3ccccc3)c3ccccc3)C2)C1	/	/	-7%	/	/	11%
SMILES	HepG2 viability	ATXN2 expr inh	DT40 TDP1 no CPT	TGFb SMAD3 inh	S2 tox	DT40 TDP1 CPT
CCS(=O)(=O)Nc1ccc(C2=NN(C(=O)c3ccccc3)C(c3cccs3)C2)cc1 (centres undefined)	0%	?	21µM*	-21%	?	23µM*
COc1ccccc1C(=O)NCCCNC(=O)c1cccnc1	-1%	1%	-12%	21%	i	-20%
O=C(OCC(=O)N1CCN(C(=O)c2ccco2)CC1)c1ccccc1NCCO	-25%	24%	2%	-23%	i	-10%
COc1ccc(S(=O)(=O)N2CCC(C(=O)NCCN3CCOCC3)CC2)cc1	4%	0%	1%	-9%	i	-6%
CCN(Cc1ccccc1)c1ccc(/C=N/NS(=O)(=O)c2ccc(C)c([N+](=O)[O-])c2)cc1	-21%	-34%	23µM*	?	i	?
CCc1ccc(N2CC(C(=O)N3CCN(S(=O)(=O)c4cccc(F)c4)CC3)CC2=O)cc1 (centres undefined)	-23%	/	?	-21%	i	?
CCN1CCN(CCCNC(=O)Cn2c(-c3cccs3)cc3cc(Cl)ccc32)CC1	-58%	-37%	?	?	?	?
O=C(Nc1nnc([C@H]2C[C@H](O)[C@@H](CO)O2)s1)Nc1ccccc1Oc1ccccc1	-1%	5%	-8%	6%	i	-23%
CCCn1c(N2CCC(Cc3ccccc3)CC2)nc2c1c(=O)[nH]c(=O)n2C	-17%	-4%	?	-14%	i	?
COc1cccc(NC(=O)c2sc3nc(C)c(C(=O)Nc4ccc(C)cc4C)c(-c4ccco4)c3c2N)c1	1%	-2%	?	23%	i	?
Cc1nc2ccccc2c2oc(C(=O)N3CCc4ccccc4C3)cc12	-28%	?	16µM*	-29%	?	23µM*
CS(=O)(=O)N1CCC(Oc2cccc(C(=O)NCCCC3CCCC3)c2)CC1	-27%	?	21µM*	?	i	?
CCOC(=O)C1(C)CCN1C(=O)c1ccc(F)c(Cl)c1 (centres undefined)	-6%	2%	-16%	-28%	i	-30%
COc1cc(C#N)ccc1OCC(=O)Nc1cccc(S(=O)(=O)N(C)c2ccccc2)c1	-19%	/	18µM*	2%	i	12µM*
COCCNC(=O)C1CCCN(C(=O)c2cc(-c3ccccc3)cs2)CC1 (centres undefined)	0%	42%	-16%	-4%	i	-19%
